The test system of experiment [1] is EPHA2. The note with it: concentration: 1 μM, replicates: in singlicate; n = 1.
The test system of experiment [2] is EPHA3. The note with it: concentration: 1 μM, replicates: in singlicate; n = 1.
The test system of experiment [3] is EPHA4. The following applies: concentration: 1 μM, replicates: in singlicate; n = 1.
For experiment [4], the system named is EPHA5. The following applies: concentration: 1 μM, replicates: in singlicate; n = 1.
For experiment [5], the system named is EPHA6. The note with it: n = 1.
Experiment [6] relates to EPHA7. The note with it: concentration: 1 μM, replicates: in singlicate; n = 1.
Experiment [7] relates to EPHA8. The note with it: concentration: 1 μM, replicates: in singlicate; n = 1.
In experiment [8] the test system is EPHB1. The note with it: concentration: 1 μM, replicates: in singlicate; n = 1.
Experiment [9] has as its system EPHB2. The following applies: concentration: 1 μM, replicates: in singlicate; n = 1.
Experiment [10] has as its system EPHB3. The note with it: concentration: 1 μM, replicates: in singlicate; n = 1.
The subject of experiment [11] is EPHB4. The note with it: concentration: 1 μM, replicates: in singlicate; n = 1.
Experiment [12] has as its system EPHB6. The following applies: concentration: 1 μM, replicates: in singlicate; n = 1.
The subject of experiment [13] is ERBB2. The following applies: concentration: 1 μM, replicates: in singlicate; n = 1.
Experiment [14] concerns ERBB3. The following applies: concentration: 1 μM, replicates: in singlicate; n = 1.
Experiment [15] relates to ERBB4. The following applies: concentration: 1 μM, replicates: in singlicate; n = 1.
The test system of experiment [16] is T1, ERK1.
T1 construct: gene MAPK3
The note with it: concentration: 1 μM, replicates: in singlicate; n = 1.

In experiment [17] the test system is T2, ERK2.
T2 construct: gene MAPK1
The following applies: concentration: 1 μM, replicates: in singlicate; n = 1.

Experiment [18] relates to T3, ERK3.
T3 construct: gene MAPK6
The following applies: concentration: 1 μM, replicates: in singlicate; n = 1.

For experiment [19], the system named is T4, ERK4.
T4 construct: gene MAPK4
The following applies: concentration: 1 μM, replicates: in singlicate; n = 1.

Experiment [20] concerns T5, ERK5.
T5 construct: gene MAPK7
The following applies: concentration: 1 μM, replicates: in singlicate; n = 1.

[21] abbreviates: concentration: 1 μM, replicates: in singlicate.

These results are taken from paper PMC5540273 (PLoS ONE, 2017).

Read-outs that look alike come from different tables or passages of the source.
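Note: KINOMEscan kinase panel screen.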

In the case of `Cc1ccc(NC(=O)c2ccc(Cl)cc2)cc1-c1ccc(C(=O)Nc2ccncc2)cc1` [GSK1398467], the “%Inh” value in experiment [1] was 9%; in [2], 81%; in experiment [3] it was 11%; in experiment [4], 0%; in experiment [5] (setting [21]), 0%; in experiment [6] it was 4%. For the same molecule, the “%Inh” value is 18% in experiment [7]; 19% in experiment [8]; 7% in [9]; 8% in experiment [10]; 30% in experiment [11]; 0% in [12]. The “%Inh” value was found to be 30% in [13]; 0% in experiment [14]; 12% in experiment [15]; 0% in [16]; 0% in experiment [17]; 0% in [18]. Further, the “%Inh” value came out at 19% in experiment [19] and 0% in experiment [20].
On to `CC(=O)c1c(C)c2cnc(Nc3ccc(N4CCNCC4)cn3)nc2n(C2CCCC2)c1=O`, for which the “%Inh” value is reported as 16% in [1]; 0% in experiment [2]; 0% in experiment [3]; 0% in [4]; 0% in experiment [5] (setting [21]); 0% in experiment [6]. Moreover, the “%Inh” value in experiment [7] was 0%; in experiment [8], 0%; in experiment [9], 0%; in experiment [10], 3%; in experiment [11], 23%; in experiment [12], 17%. Moreover, the “%Inh” value in [13] amounted to 9%; in experiment [14] it was 0%; in experiment [15] it was 0%; in experiment [16], 0%; in [17], 0%; in [18] it was 89%. Further, the “%Inh” value in experiment [19] is given as 25%; in [20], 0%.
`COc1ccc(Nc2nccc(N3CCC(NC(=O)C(C)c4ccc(Cl)cc4)CC3)n2)cc1` (stereo not shown) [GSK1379812]: the “%Inh” value stood at 7% in experiment [1]; 5% in [2]; 0% in [3]; 0% in experiment [4]; 0% in experiment [5] (setting [21]); 0% in experiment [6]. Further, the “%Inh” value was found to be 9% in experiment [7]; 34% in experiment [8]; 71% in experiment [9]; 1% in experiment [10]; 0% in [11]; 100% in experiment [12]. The “%Inh” value is 19% in [13]; 19% in experiment [14]; 0% in experiment [15]; 0% in [16]; 4% in [17]; 2% in experiment [18]. Further, the “%Inh” value in experiment [19] and in [20] was 0% throughout.
For `CS(=O)(=O)Cc1ccc(Nc2nccc(-c3c(-c4cccc(NC(=O)C5CCCCC5)c4)nn4ncccc34)n2)cc1` [GSK350559], the “%Inh” value in experiment [1] came to 51%; in [2] it was 16%; in experiment [3], 14%; in experiment [4] it was 0%; in experiment [5] (1 µM), 2%; in experiment [6], 15%. Also, the “%Inh” value in experiment [7] is 15%; in [8] it was 2%; in [9], 3%; in experiment [10], 5%; in [11] it was 0%; in experiment [12], 42%. Further, the “%Inh” value is 25% in experiment [13]; 22% in experiment [14]; 74% in [15]; 2% in experiment [16]; 0% in experiment [17]; 0% in experiment [18]. The “%Inh” value came out at 3% in [19] and 0% in experiment [20].
With `Cc1ccc(-c2nc(Nc3ccncc3)c3ccccc3n2)s1` [GSK189015], the “%Inh” value in [1] stood at 28%; in experiment [2] it was 0%; in [3], 23%; in [4] it was 100%; in [5] (setting [21]) it was 30%; in [6], 22%. In addition, the “%Inh” value in [7] is on record as 26%; in experiment [8], 24%; in experiment [9], 0%; in experiment [10] it was 37%; in [11] it was 22%; in [12], 2%. Moreover, the “%Inh” value was 0% in experiment [13]; 0% in experiment [14]; 31% in [15]; 17% in experiment [16]; 100% in experiment [17]; 0% in experiment [18]. Besides, the “%Inh” value in [19] and in [20] was 0% throughout.
On to `NS(=O)(=O)c1cccc(N/C=C2\C(=O)Nc3ccc(S(=O)(=O)Cc4c(Cl)cccc4Cl)cc32)c1` [GSK398099], for which the “%Inh” value is 0% in experiment [1]; 12% in experiment [2]; 12% in [3]; 0% in experiment [4]; 3% in [5] (setting [21]); 8% in experiment [6]. The “%Inh” value in experiment [7] worked out at 31%; in experiment [8] it was 17%; in experiment [9], 14%; in [10] it was 6%; in [11], 15%; in experiment [12], 44%. Also, the “%Inh” value in [13] is reported as 0%; in experiment [14], 0%; in [15], 37%; in experiment [16], 0%; in experiment [17], 0%; in [18], 24%. For the same molecule, the entries for the “%Inh” value in experiment [19] and in experiment [20] were 48% and 0%, respectively.
Turning to `CC[C@@H]1CO[C@H](C(=O)Nc2ccccc2)CN1c1cc(-c2ccc3c(N)n[nH]c3c2)nc(NC)n1` [GSK2376236], the “%Inh” value in experiment [1] is listed as 21%; in experiment [2], 13%; in experiment [3], 6%; in [4] it was 0%; in experiment [5] (setting [21]) it was 9%; in [6] it was 2%. The “%Inh” value is on record as 9% in experiment [7]; 8% in experiment [8]; 14% in [9]; 16% in [10]; 16% in experiment [11]; 3% in experiment [12]. The “%Inh” value in experiment [13] is on record as 8%; in experiment [14] it was 0%; in experiment [15], 18%; in [16], 0%; in [17], 0%; in experiment [18], 8%. In addition, the “%Inh” value is reported as 42% in [19] and 7% in [20].
For the molecule `O=C(Nc1n[nH]c2nc(-c3cccs3)c(Br)cc12)C1CCCC1` [SB-743341], the “%Inh” value in experiment [1] amounted to 0%; in [2], 0%; in experiment [3], 6%; in experiment [4], 13%; in experiment [5] (setting [21]), 27%; in experiment [6] it was 8%. Further, the “%Inh” value in [7] turned out to be 1%; in [8], 0%; in experiment [9], 4%; in experiment [10], 35%; in experiment [11], 22%; in [12] it was 22%. For the same molecule, the “%Inh” value in experiment [13] is listed as 0%; in [14], 3%; in [15], 0%; in [16], 0%; in [17] it was 10%; in experiment [18], 9%. The “%Inh” value in experiment [19] and in experiment [20] was 0% throughout.
